Measured values as given in PubChem BioAssay.
Active and inactive are the calls of the source. Unless noted, the rule behind the calls is not given here.

Columns and labels:
[1] = anti-His antibody binders, primary screen, artefact control for SMM control protein annotation, biochemical, small-molecule microarray, 635 nm fluorescence (AID 1128); settings: anti-His Alexa647 antibody binding, higher = more signal;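 note: score merges feature fluorescence with signal-to-noise for each printed compound spot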
[2] = test system: Human papillomavirus type 1a E7 protein (residues 1-88); assay: HPV1a E7 small-molecule binders, primary screen, biochemical, small-molecule microarray, residues 1-88, 635 nm (AID 1129); settings: small-molecule microarray binding, fluorescence 635 nm; higher = more signal
[3] = target: Focal adhesion kinase 1 (Homo sapiens) (UniProt Q05397); assay: small-molecule microarray binders of FAK, primary screen, biochemical, 635/667 nm fluorescence, BSA, DTT (AID 1130); settings: PTK2 binding, 635 nm fluorescence, higher = more signal;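 note: composite of spot emission at 667 nm and signal to noise over triplicate slides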
[4] = test system: Fibrinogen (Alexa647-labelled); assay: fibrinogen binders on compound microarrays, profiling panel, artefact control for SMM control-protein annotation, biochemical, small-molecule microarray, 635/667 nm fluorescence (AID 1131); settings: fibrinogen-A647 binding fluorescence, higher = more signal;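 note: z-score merges 667 nm fluorescence with per-spot signal-to-noise over triplicate slides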
[5] = target: Follistatin (Homo sapiens) (UniProt P19883); assay: follistatin binders on small-molecule microarrays, primary screen, biochemical, small-molecule microarray, 635/667 nm fluorescence (AID 1132); settings: FST binding, 635 nm fluorescence, higher = more signal
[6] = target: Fibroblast growth factor 2 (Homo sapiens) (UniProt P09038); assay: FGF2 binders on small-molecule microarrays, primary screen, biochemical, small-molecule microarray, 635/667 nm fluorescence (AID 1133); settings: small-molecule microarray binding, FGF2, fluorescence 635/667; higher = more signal
[7] = mitochondrial membrane potential change in A549 cells, profiling panel, cell-based, JC-1 fluorescence, basal, 24 h, 100 nL (AID 1138); settings: higher = more signal;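 note: A549 lung adenocarcinoma cells under basal conditions with no added stimulus; test concentration not given here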
Lefty1 = Lefty1 binders on small-molecule microarrays, primary screen, biochemical, small-molecule microarray, 635/667 nm fluorescence (AID 1139); settings: small-molecule microarray binding, fluorescence 635/667; higher = more signal
[8] = test system: wheat germ agglutinin (Triticum aestivum), Alexa647-labelled; assay: wheat germ agglutinin binders on compound microarrays, profiling panel, artefact control for SMM control-protein annotation, biochemical, small-molecule microarray, 635/667 nm fluorescence (AID 1140); settings: WGA-A647 binding, 635 nm fluorescence, higher = more signal;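 note: score merges 667 nm feature emission with signal to noise over triplicate slides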
[9] = target: Luciferin 4-monooxygenase (Photinus pyralis) (UniProt P08659); assay: firefly luciferase enzyme inhibitors, primary screen, biochemical, luminescence, purified enzyme, 2006 set (AID 1141); settings: SteadyGlo luminescence, 30 min, higher = more signal, called active from +8 up or from −8 down;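 note: cell-free assay with purified firefly luciferase at 100 ng per well in PBS; test concentration not given here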
[10] = test system: Wnt5a (protein binding on small-molecule microarray); assay: Wnt5a binders on small-molecule microarray, primary screen, biophysical, 635/667 nm fluorescence (AID 1142); settings: 635 nm fluorescence, higher = more signal;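 note: fluorescence read at 667 nm with signal to noise per printed feature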
[11] = cell viability in Huh7 cells, primary screen, cytotoxicity control for HCV replication inhibitor project, CellTiter-Glo luminescence, basal, 48 h (AID 1143); settings: Huh7 HCV replicon, higher = more signal, called active from +8 up or from −8 down;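 note: Huh7 hepatoma cells carrying a hepatitis C replication reporter with no stimulus; test concentration not given here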
[12] = P. aeruginosa biofilm formation inhibitors, primary screen, PAO1 strain, BacTiter-Glo luminescence, LB-PBS (AID 1144); settings: 12 h, higher = more signal
[13] = CREB reporter modulators without forskolin, primary screen, cell-based, PC12, CRE-LacZ reporter, unstimulated (AID 1145); settings: no forskolin, luminescence, 4.5 h, higher = more signal, called active from +8 up or from −8 down
[14] = CREB reporter modulators under forskolin, primary screen, cell-based, PC12, CRE-LacZ reporter, forskolin-stimulated (AID 1146); settings: luminescence, 4.5 h, higher = more signal, called active from +8 up or from −8 down;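 note: PC12 cells with 6xCRE LacZ reporter stimulated by forskolin 10 µM; beta-galactosidase reporter signal reflecting CREB driven transcription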
[15] = target: Streptavidin (Streptomyces avidinii) (UniProt P22629); assay: streptavidin binders on small-molecule microarray, primary screen, artefact control for SMM compound annotation, biophysical, 635/667 nm fluorescence (AID 1147); settings: streptavidin binding, higher = more signal;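 note: signal reflects streptavidin binding to arrayed compounds as a control protein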
[16] = small-molecule binders of probe aInhba, primary screen, biochemical, small-molecule microarray, 635/667 nm fluorescence (AID 1148); settings: higher = more signal;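 note: score merges 667nm spot fluorescence with signal-to-noise for antibody binding to printed compounds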
Torsin-1A (Homo sapiens) [17] = target: Torsin-1A (Homo sapiens) (UniProt O14656); assay: torsin A binders from cell lysate, primary screen, small-molecule microarray, wild-type, 635/667 nm (AID 1149); settings: COS7 hTOR1A-WT lysate, 635 nm fluorescence, higher = more signal
Torsin-1A (Homo sapiens) [18] = target: Torsin-1A (Homo sapiens) (UniProt O14656); assay: small-molecule binders of mutant TOR1A in lysate, primary screen, cell lysate, small-molecule microarray, COS7 lysate, 635/667 nm fluorescence (AID 1150); settings: COS7 hTOR1A mutant lysate, 635 nm fluorescence, higher = more signal;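 note: score pools 667 nm emission and signal to noise measuring lysate protein binding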
[19] = test system: Sonic hedgehog protein (Shh); assay: small-molecule binders of Shh protein, primary screen, biochemical, small-molecule microarray, 635/667 nm fluorescence (AID 1151); settings: small-molecule microarray binding, 635 nm fluorescence; higher = more signal;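 note: Shh protein binding to compounds spotted on small-molecule microarray slides; score combines spot fluorescence intensity with signal-to-noise across triplicate slides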

Fibroblast growth factor 2 (Homo sapiens), sequence (P09038 whole entry, looked up): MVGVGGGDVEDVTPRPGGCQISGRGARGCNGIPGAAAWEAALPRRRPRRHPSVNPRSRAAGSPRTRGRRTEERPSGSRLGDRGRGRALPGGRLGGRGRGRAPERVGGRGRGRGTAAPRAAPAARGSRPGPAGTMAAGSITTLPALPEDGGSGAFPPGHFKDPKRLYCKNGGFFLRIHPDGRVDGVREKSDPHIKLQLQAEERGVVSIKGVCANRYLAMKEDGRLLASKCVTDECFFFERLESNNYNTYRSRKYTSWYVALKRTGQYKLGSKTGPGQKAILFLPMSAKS
Streptavidin (Streptomyces avidinii), sequence (P22629 whole entry, looked up): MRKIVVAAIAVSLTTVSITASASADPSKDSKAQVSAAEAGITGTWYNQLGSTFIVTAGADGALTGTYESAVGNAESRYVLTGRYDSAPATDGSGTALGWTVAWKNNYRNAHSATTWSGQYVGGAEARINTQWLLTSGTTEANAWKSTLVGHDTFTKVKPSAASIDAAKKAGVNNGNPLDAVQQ
Luciferin 4-monooxygenase (Photinus pyralis), sequence (P08659 whole entry, looked up): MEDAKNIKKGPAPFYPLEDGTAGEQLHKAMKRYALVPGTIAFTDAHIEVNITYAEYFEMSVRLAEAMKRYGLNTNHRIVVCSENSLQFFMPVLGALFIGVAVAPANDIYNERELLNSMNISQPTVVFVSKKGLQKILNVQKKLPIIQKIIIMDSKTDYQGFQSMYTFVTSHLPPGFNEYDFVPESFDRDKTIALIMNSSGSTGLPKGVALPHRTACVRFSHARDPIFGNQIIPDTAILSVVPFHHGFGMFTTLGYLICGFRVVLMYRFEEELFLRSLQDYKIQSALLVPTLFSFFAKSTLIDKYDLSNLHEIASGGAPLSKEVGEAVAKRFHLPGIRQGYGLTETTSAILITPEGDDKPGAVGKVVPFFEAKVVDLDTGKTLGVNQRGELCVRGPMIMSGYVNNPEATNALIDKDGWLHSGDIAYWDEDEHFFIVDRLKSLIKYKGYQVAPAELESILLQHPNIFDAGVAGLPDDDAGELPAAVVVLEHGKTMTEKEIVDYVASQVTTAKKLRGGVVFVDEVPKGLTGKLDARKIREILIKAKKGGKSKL
Torsin-1A (Homo sapiens), sequence (O14656 whole entry, looked up): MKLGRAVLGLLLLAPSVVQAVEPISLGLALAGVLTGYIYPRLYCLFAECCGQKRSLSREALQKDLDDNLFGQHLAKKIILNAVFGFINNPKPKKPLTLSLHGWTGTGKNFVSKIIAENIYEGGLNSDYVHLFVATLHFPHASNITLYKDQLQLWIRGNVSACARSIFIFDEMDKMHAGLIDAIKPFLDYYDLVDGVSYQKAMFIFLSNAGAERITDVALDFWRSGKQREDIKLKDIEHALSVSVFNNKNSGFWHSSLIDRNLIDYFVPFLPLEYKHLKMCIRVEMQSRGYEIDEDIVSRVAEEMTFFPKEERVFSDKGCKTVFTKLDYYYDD
Follistatin (Homo sapiens), sequence (P19883 whole entry, looked up): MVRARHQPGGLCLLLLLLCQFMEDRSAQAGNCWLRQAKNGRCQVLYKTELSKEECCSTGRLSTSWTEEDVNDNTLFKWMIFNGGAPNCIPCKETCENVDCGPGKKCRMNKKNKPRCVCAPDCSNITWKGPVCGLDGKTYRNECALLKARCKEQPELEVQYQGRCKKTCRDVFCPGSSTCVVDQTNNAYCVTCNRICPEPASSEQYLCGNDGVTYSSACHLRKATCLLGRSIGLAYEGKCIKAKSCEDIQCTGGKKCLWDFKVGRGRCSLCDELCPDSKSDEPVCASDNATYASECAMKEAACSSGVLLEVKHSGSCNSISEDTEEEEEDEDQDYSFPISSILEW
Focal adhesion kinase 1 (Homo sapiens), sequence (Q05397 whole entry, looked up): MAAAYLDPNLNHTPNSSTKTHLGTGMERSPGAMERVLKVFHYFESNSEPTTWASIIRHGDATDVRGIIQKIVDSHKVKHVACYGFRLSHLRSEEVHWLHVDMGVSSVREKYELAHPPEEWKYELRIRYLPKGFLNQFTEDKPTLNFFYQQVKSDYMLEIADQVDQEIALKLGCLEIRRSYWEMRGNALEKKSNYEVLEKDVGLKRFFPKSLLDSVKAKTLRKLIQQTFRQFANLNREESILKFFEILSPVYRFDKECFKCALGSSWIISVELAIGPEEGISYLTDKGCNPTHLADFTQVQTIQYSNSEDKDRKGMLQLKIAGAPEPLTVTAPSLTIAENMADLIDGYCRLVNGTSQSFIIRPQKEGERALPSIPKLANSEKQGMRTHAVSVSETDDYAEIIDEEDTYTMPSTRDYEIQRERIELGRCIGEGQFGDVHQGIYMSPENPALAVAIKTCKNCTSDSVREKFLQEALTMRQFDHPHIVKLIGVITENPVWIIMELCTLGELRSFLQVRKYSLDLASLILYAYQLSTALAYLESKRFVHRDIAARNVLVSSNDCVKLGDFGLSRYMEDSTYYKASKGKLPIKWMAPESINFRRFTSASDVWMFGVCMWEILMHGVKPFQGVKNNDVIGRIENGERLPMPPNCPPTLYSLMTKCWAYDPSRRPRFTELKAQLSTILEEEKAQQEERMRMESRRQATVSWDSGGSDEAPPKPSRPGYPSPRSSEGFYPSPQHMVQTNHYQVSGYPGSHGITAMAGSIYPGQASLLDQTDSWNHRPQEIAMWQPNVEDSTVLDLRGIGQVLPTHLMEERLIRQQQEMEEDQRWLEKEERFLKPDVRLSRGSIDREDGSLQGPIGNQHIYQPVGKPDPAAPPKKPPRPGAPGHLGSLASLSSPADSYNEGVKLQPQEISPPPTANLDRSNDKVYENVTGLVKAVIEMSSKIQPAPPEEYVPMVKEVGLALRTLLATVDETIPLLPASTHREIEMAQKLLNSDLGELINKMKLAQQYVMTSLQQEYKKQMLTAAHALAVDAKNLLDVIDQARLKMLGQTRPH

`C[N+](C)(C)CCCCCCNC(=O)[C@@H]1C[C@@H]2C(=O)NCC(=O)N2[C@@H]1c1cccc(OCCO)c1` showed a composite z-score [1] of 1.4, a composite z-score [2] of 0.044 and a composite z-score [3] of 1.18. For the same compound, the composite z-score [4] was 0.615, the composite z-score [5] was 1.38 and the composite z-score [6] was 1.33. For the same compound, the z-score [7] was -0.842, the composite z-score (Lefty1) was 1.28 and the composite z-score [8] was 0.571. For the same compound, the z-score [9] was 0.801 (inactive), the composite z-score [10] was 0.338 and the z-score [11] was -3.36 (inactive). For the same compound, the z-score [12] was -1.82 (inactive), the z-score [13] was -0.797 (inactive) and the z-score [14] was -0.933 (inactive). For the same compound, the composite z-score [15] was -0.357, the composite z-score [16] was -0.0986 and the composite z-score (Torsin-1A (Homo sapiens) [17]) was 0.335. For the same compound, the composite z-score (Torsin-1A (Homo sapiens) [18]) was -0.371 and the composite z-score [19] was 2.16.
`COC(=O)[C@@]1(Cc2ccc(F)cc2)[C@H]2c3cc(C(=O)N(C)C)n(Cc4ccc(C)c(F)c4F)c3C[C@H]2CN1C(=O)c1ccccc1` gave a composite z-score [1] of 2.08, a composite z-score [2] of 0.864 and a composite z-score [3] of 0.454. It also gave a composite z-score [4] of 0.743, a composite z-score [5] of 0.0662 and a composite z-score [6] of -0.769. It also gave a z-score [7] of 1.33, a composite z-score (Lefty1) of -0.413 and a composite z-score [8] of 0.854. The z-score [9] was 0.0883 (inactive), the composite z-score [10] was 0.152 and the z-score [11] was -1.47 (inactive). The z-score [12] was 0.563 (inactive), the z-score [13] was 0.0041 (inactive) and the z-score [14] was 0.204 (inactive). The composite z-score [15] was 0.993, the composite z-score [16] was 0.651 and the composite z-score (Torsin-1A (Homo sapiens) [17]) was 0.123. For the same compound, the composite z-score (Torsin-1A (Homo sapiens) [18]) was 0.432 and the composite z-score [19] was -0.553.
`COCCOC(=O)N1C(=O)[C@@]2(c3cc(C#Cc4ccc(OC)cc4)ccc31)[C@H](C(=O)N1CCc3cc(OC)c(OC)cc3C1)[C@H]1C(=O)O[C@H](c3ccccc3)[C@H](c3ccccc3)N1[C@@H]2c1ccc(OCCO)cc1` gave a composite z-score [1] of 0.839, a composite z-score [2] of 1.13 and a composite z-score [3] of 0.5. It also gave a composite z-score [4] of 0.195, a composite z-score [5] of 1.19 and a composite z-score [6] of 1.3. It also gave a z-score [7] of -1.79, a composite z-score (Lefty1) of 0.88 and a composite z-score [8] of 0.596. The z-score [9] was -1.23 (inactive), the composite z-score [10] was 0.4 and the z-score [11] was -0.831 (inactive). The z-score [12] was -0.959 (inactive), the z-score [13] was -1.27 (inactive) and the z-score [14] was -0.194 (inactive). The composite z-score [15] was 0.364, the composite z-score [16] was 0.124 and the composite z-score (Torsin-1A (Homo sapiens) [17]) was 0.666. For the same compound, the composite z-score (Torsin-1A (Homo sapiens) [18]) was 0.528 and the composite z-score [19] was 1.69.
In the case of `O=C1C2C=CC(C(O)c3cccc4ccccc34)N(Nc3ccccc3)C2C(=O)N1c1ccccc1` (stereo not given), the composite z-score [1] is reported as 2.24, the composite z-score [2] is reported as 1.17 and the composite z-score [3] is reported as 1.99. For the same compound, the composite z-score [4] was 0.971, the composite z-score [5] was 1.23 and the composite z-score [6] was 0.729. For the same compound, the z-score [7] was -0.39, the composite z-score (Lefty1) was 0.576 and the composite z-score [8] was 0.753. For the same compound, the z-score [9] was -1.05 (inactive), the composite z-score [10] was 0.336 and the z-score [11] was -1.3 (inactive). For the same compound, the z-score [12] was -1.46 (inactive), the z-score [13] was 0.429 (inactive) and the z-score [14] was -0.637 (inactive). It also gave a composite z-score [15] of 0.595, a composite z-score [16] of 0.0705 and a composite z-score (Torsin-1A (Homo sapiens) [17]) of 0.327. It also gave a composite z-score (Torsin-1A (Homo sapiens) [18]) of 0.463 and a composite z-score [19] of 0.296.
Work on `O=C1O[C@H](c2ccccc2)[C@H](c2ccccc2)N2[C@H]1[C@@H](C(=O)N1CCN(c3ncccn3)CC1)[C@]1(C(=O)Nc3ccc(C#CCCO)cc31)[C@H]2c1ccc(OCCO)cc1` yielded a composite z-score [1] of 2.06, a composite z-score [2] of 1.2 and a composite z-score [3] of 0.372. It also gave a composite z-score [4] of 0.934, a composite z-score [5] of 1.36 and a composite z-score [6] of 0.597. The z-score [7] was -0.756, the composite z-score (Lefty1) was 1.57 and the composite z-score [8] was 0.772. For the same compound, the z-score [9] was -0.713 (inactive), the composite z-score [10] was 1.02 and the z-score [11] was 0.505 (inactive). The z-score [12] was -0.339 (inactive), the z-score [13] was -0.471 (inactive) and the z-score [14] was 0.344 (inactive). For the same compound, the composite z-score [15] was 1.19, the composite z-score [16] was 0.221 and the composite z-score (Torsin-1A (Homo sapiens) [17]) was 0.949. For the same compound, the composite z-score (Torsin-1A (Homo sapiens) [18]) was 0.938 and the composite z-score [19] was 1.39.
`COc1ccccc1CN1C(=O)c2ccccc2[C@](Cc2ccccc2I)(C(=O)NCCN2CCOCC2)[C@@H]1c1ccc(CO)cc1` showed a composite z-score [1] of 0.74, a composite z-score [2] of 1.18 and a composite z-score [3] of 0.467. The composite z-score [4] was 0.913, the composite z-score [5] was 1.41 and the composite z-score [6] was 1.39. For the same compound, the z-score [7] was 2.51, the composite z-score (Lefty1) was 0.988 and the composite z-score [8] was 0.718. For the same compound, the z-score [9] was -1.06 (inactive), the composite z-score [10] was 0.375 and the z-score [11] was -4.52 (inactive). For the same compound, the z-score [12] was 0.506 (inactive), the z-score [13] was 0.648 (inactive) and the z-score [14] was -0.746 (inactive). The composite z-score [15] was 0.593, the composite z-score [16] was -0.101 and the composite z-score (Torsin-1A (Homo sapiens) [17]) was 0.301. The composite z-score (Torsin-1A (Homo sapiens) [18]) was 0.504 and the composite z-score [19] was 1.48.
In the case of `CCCNC(=O)[C@@]1(Sc2ccc(C)cc2)CC(=O)N(Cc2ccccc2)[C@@H]1c1ccc(CO)cc1I`, the composite z-score [1] is reported as 0.381, the composite z-score [2] is reported as 0.561 and the composite z-score [3] is reported as 0.0147. It also gave a composite z-score [4] of -0.122, a composite z-score [5] of 1.38 and a composite z-score [6] of 1.16. It also gave a z-score [7] of 0.651, a composite z-score (Lefty1) of 0.427 and a composite z-score [8] of 0.996. For the same compound, the z-score [9] was 0.0043 (inactive), the composite z-score [10] was 0.308 and the z-score [11] was -1.81 (inactive). The z-score [12] was 0.029 (inactive), the z-score [13] was 0.0655 (inactive) and the z-score [14] was 1.08 (inactive). The composite z-score [15] was 0.203, the composite z-score [16] was -0.0221 and the composite z-score (Torsin-1A (Homo sapiens) [17]) was 0.123. For the same compound, the composite z-score (Torsin-1A (Homo sapiens) [18]) was 0.485 and the composite z-score [19] was 1.96.
With `C=CC[C@]1(C(=O)N(C)C)N=C(c2ccc(OCCCO)cc2)O[C@H]1c1ccccc1` the composite z-score [1] was 0.661, the composite z-score [2] was 1.23 and the composite z-score [3] was 1.04. For the same compound, the composite z-score [4] was 0.951, the composite z-score [5] was 0.915 and the composite z-score [6] was -0.165. The z-score [7] was -0.259, the composite z-score (Lefty1) was 0.457 and the composite z-score [8] was 0.149. The z-score [9] was -1.52 (inactive), the composite z-score [10] was 0.902 and the z-score [11] was -4.69 (inactive). The z-score [12] was -0.87 (inactive), the z-score [13] was -0.38 (inactive) and the z-score [14] was -1.19 (inactive). The composite z-score [15] was 0.197, the composite z-score [16] was 0.0471 and the composite z-score (Torsin-1A (Homo sapiens) [17]) was 0.62. For the same compound, the composite z-score (Torsin-1A (Homo sapiens) [18]) was 1.27 and the composite z-score [19] was 0.757.
